Source: PubChem BioAssay AID1159580 (chemical genetic matrix, 2015)
Where “and” joins values, the source holds several entries; their conditions need not be identical. Equal entries are not always repeated. About 2,000 (36%) of roughly 5,500 compounds were called active. Another 18% or so got no clear call; they are omitted. Rule as the data show it: active = normalized growth mostly below about 0.91 (no sharp cut-off); inconclusive = no clear call, values can overlap the other calls; inactive = mostly above about 0.92. The list shows a part of the results.

Assay: chemical genetic growth profiling, strain panel (AID 1159580);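 also: tested at 20 µM; growth read once vehicle control cultures reached saturation at 30 °C; 1 = growth at the plate median or of vehicle wells; lower values mean less growth of the strain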
Conditions: S. cerevisiae deletion strains, growth OD

Measured: normalized growth

CCN(CC)CCOC(=O)C1(C2CCCCC2)CCCCC1
inactive: locus YJR066W, strain TOR1, active compounds read low 0.951 | locus YJR075W, strain HOC1, active compounds read low 0.952 and 0.974 | locus YKL009W, strain mrt4, active compounds read low 0.971 | locus YKL068W, active compounds read low 0.992 | locus YKL085W, strain MDH1 (second series), active compounds read low 0.963 | locus YKL085W, strain MDH1, active compounds read low 0.963 | locus YKL160W, strain elf1, active compounds read low 1.01 | locus YKR001C, strain vps1, active compounds read low 1 | locus YKR026C, strain gcn3, active compounds read low 0.982 | locus YKR091W, strain srl3, active compounds read low 0.978 | locus YLL001W, strain dnm1, active compounds read low 0.998 | locus YLL026W, active compounds read low 0.997 | locus YLL041C, strain sdh2, active compounds read low 0.987 | locus YLR027C, strain aat2, active compounds read low 0.994 | locus YLR039C, strain RIC1, active compounds read low 1.3 | locus YLR058C, strain SHM2, active compounds read low 0.985 | locus YLR102C, strain apc9, active compounds read low 0.987 | locus YLR113W, strain HOG1, active compounds read low 1.05 | locus YLR221C, strain rsa3, active compounds read low 0.952 | locus YLR258W, strain gsy2, active compounds read low 0.955 | locus YLR262C, strain YPT6 (second series), active compounds read low 1.04 | locus YLR262C, strain YPT6, active compounds read low 1.25 | locus YLR268W, strain sec22, active compounds read low 0.965 | locus YLR320W, strain mms22, active compounds read low 0.93 | locus YLR330W, strain CHS5, active compounds read low 0.999 | locus YLR342W, strain FKS1 (second series), active compounds read low 0.905 | locus YLR342W, strain FKS1, active compounds read low 0.983 | locus YLR357W, strain rsc2, active compounds read low 0.965 | locus YLR370C, strain arc18, active compounds read low 0.979 | locus YLR371W, strain rom2, active compounds read low 0.973 | locus YLR384C, strain iki3, active compounds read low 0.993 | locus YLR418C, strain cdc73, active compounds read low 0.847 | locus YML016C, strain PPZ1, active compounds read low 0.997 | locus YML032C, strain rad52, active compounds read low 0.966 | locus YML120C, strain ndi1, active compounds read low 0.985 | locus YML124C, strain tub3, active compounds read low 0.984 | locus YMR058W, strain fet3, active compounds read low 0.983 | locus YMR078C, strain ctf18, active compounds read low 0.978 | locus YMR125W, strain sto1, active compounds read low 0.946 | locus YMR129W, active compounds read low 0.972 | locus YMR205C, strain PFK2, active compounds read low 0.985 | locus YMR223W, strain ubp8, active compounds read low 0.932 | locus YMR231W, strain pep5, active compounds read low 0.985 | locus YMR263W, strain SAP30, active compounds read low 0.984 and 1 | locus YMR307W, strain GAS1, active compounds read low 1.23 and 1.02 | locus YNL067W, strain RPL9B, active compounds read low 0.979 | locus YNL071W, strain lat1, active compounds read low 0.951 | locus YNL128W, strain TEP1, active compounds read low 1.02 | locus YNL153C, strain GIM3, active compounds read low 0.966 and 0.991 | locus YNL175C, strain NOP13, active compounds read low 1.02 | locus YNL183C, strain NPR1, active compounds read low 0.995 | locus YNL197C, strain WHI3, active compounds read low 1.06 | locus YNL209W, strain ssb2, active compounds read low 0.947 | locus YNL224C, strain SQS1, active compounds read low 1.01 | locus YNL233W, strain BNI4, active compounds read low 0.962 | locus YNL248C, strain rpa49, active compounds read low 0.948 | locus YNL250W, strain rad50, active compounds read low 0.979 | locus YNL271C, strain bni1, active compounds read low 0.973 | locus YNL298W, strain CLA4, active compounds read low 1 | locus YNL307C, strain MCK1, active compounds read low 0.968 | locus YNL322C, strain KRE1 (second series), active compounds read low 0.979 | locus YNR049C, strain mso1, active compounds read low 0.979 | locus YNR052C, strain pop2, active compounds read low 0.961 | locus YOL012C, strain htz1 0.807 | locus YOL147C, strain pex11, active compounds read low 0.99 | locus YOR001W, strain rrp6, active compounds read low 1.01 | locus YOR061W, strain CKA2, active compounds read low 1 | locus YOR069W, strain VPS5, active compounds read low 0.994 | locus YOR070C, strain gyp1, active compounds read low 0.968 | locus YOR080W, strain dia2, active compounds read low 0.982 | locus YOR083W, strain WHI5 (second series), active compounds read low 1.02 | locus YOR083W, strain WHI5, active compounds read low 0.965 | locus YOR106W, strain vam3, active compounds read low 1 | locus YOR136W, strain idh2, active compounds read low 0.998 | locus YOR144C, strain elg1, active compounds read low 0.997 | locus YOR184W, strain ser1, active compounds read low 0.992 | locus YOR231W, strain MKK1, active compounds read low 1.04 | locus YOR265W, strain rbl2, active compounds read low 0.991 | locus YOR270C, strain vph1, active compounds read low 0.85 | locus YOR290C, strain snf2, active compounds read low 0.939 | locus YOR316C, strain cot1, active compounds read low 0.992 | locus YPL051W, strain arl3, active compounds read low 0.984 | locus YPL055C, strain LGE1, active compounds read low 0.986 | locus YPL078C, strain atp4, active compounds read low 1.01 | locus YPL106C, strain sse1, active compounds read low 0.939 | locus YPL240C, strain hsp82, active compounds read low 0.984 | locus YPL241C, strain CIN2, active compounds read low 0.998 | locus YPL256C, strain CLN2, active compounds read low 1.05 | locus YPR119W, strain clb2, active compounds read low 0.99 | locus YPR141C, strain kar3, active compounds read low 0.993 | locus YPR163C, strain tif3, active compounds read low 0.988 | locus YPR167C, strain met16, active compounds read low 0.983 | strain wtn01, active compounds read low 0.957
